HPGD inh – HPGD (human) dehydrogenase inhibition. P15428. purified HPGD, NADH fluorescence kinetic, PGE2 substrate. Potency, µM, most hits filed as inhibitors. actives 4.3% (n = 150,000). AID 894; active means well fitted inhibition curve with a large enough effect, not every such curve was filed as active; inconclusive means small, poorly fitted or top-dose-only effect, or another doubt; inactive means no such curve, though single readings can be large or run the other way
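20 nM HPGD preincubated 15 min at room temperature with compound in 50 mM Tris-HCl pH 8, 0.01% Tween 20. Started with 1 mM NAD+ and 30 uM prostaglandin E2; NADH fluorescence (360/450 nm) read 5 times over 30-s intervals, last minus first.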
15-hLO-2 inh – 15-hLO-2 (ALOX15B) enzyme inhibition. actives 0.56% (n = 110,000). AID 881. Potency, µM (doses to about 57.1 µM), usual class: inhibitors. purified 15hLO-2, xylenol orange hydroperoxide absorbance. O15296; further: nearly all actives have a fitted effect of over 60% in size
Target sequence (O15296 whole entry, looked up): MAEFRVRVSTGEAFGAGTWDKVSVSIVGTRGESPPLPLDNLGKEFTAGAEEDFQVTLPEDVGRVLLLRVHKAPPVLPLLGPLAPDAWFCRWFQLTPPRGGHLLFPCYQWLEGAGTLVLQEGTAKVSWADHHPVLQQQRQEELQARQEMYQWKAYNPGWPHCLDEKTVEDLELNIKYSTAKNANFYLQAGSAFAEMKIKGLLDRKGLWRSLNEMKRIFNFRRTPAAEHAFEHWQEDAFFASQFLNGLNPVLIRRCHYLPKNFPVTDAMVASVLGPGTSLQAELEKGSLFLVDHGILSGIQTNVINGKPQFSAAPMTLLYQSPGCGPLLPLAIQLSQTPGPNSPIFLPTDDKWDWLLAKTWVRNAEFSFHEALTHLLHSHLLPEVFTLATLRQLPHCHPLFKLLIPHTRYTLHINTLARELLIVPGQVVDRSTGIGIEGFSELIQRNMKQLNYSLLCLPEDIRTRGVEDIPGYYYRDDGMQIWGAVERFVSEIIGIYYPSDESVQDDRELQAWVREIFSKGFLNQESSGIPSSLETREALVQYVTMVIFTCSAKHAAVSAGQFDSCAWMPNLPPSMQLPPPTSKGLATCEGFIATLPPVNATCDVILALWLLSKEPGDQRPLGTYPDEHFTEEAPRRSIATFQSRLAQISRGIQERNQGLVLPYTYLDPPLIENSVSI
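Enzyme 50 nM, AA 45 uM, 25 mM Hepes pH 7.5 + 0.01% Triton X-100; cpd preinc 15 min RT, rxn 90 min RT; stop/detect with 200 uM XO + 300 uM Fe(II) in 50 mM H2SO4, 30 min; A573/A405.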
IMPase Li inh – cell-permeable IMPase inhibitors with lithium potentiation; Potency, µM (series often up to 59.4 µM), usual class: inhibitors; actives 0.35% (n = 210,000); AID 1457; CHO-M1 cells, IP1 TR-FRET (IP-One), carbachol + lithium;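 further: IP1 builds up when IMPase is blocked and the TR-FRET signal falls; nearly all actives have a fitted effect of over 50% in size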
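Concentration–response in CHO-M1 cells, lithium-potentiated; 30 min at 37C. IP1 detected by competitive TR-FRET after 10 min lysis at RT. Hill-fitted AC50.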
IMPase inh – membrane-permeable compound that blocks inositol monophosphatase; P97697; CHO-M1 cells, IP1 accumulation, HTRF TR-FRET ratio; inhibition (IP1 accumulation), % at 46.1 µM; 120,000 tested, under 10 active; AID 901; active means well fitted curve in the direction sought with a large enough effect in the signal ratio, not every such curve was filed as active; inconclusive means small, poorly fitted or top-dose-only effect, or a change in a side signal; inactive means no such curve, though single readings can be large or run the other way; the % refers to the signal ratio;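 further: cells stimulated with carbachol in lithium chloride buffer; higher means more IMPase inhibition seen as more IP1 and lower FRET ratio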
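Measured: the HTRF emission ratio (665/620 nm) plus the 620 nm donor channel, each fitted to the Hill equation to give AC50. Cells were CHO-M1 given compounds up to 46 uM and a 30 min carbachol stimulation at 37C.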
PNC assembly inh – blocks assembly of the perinucleolar compartment; PC3M PTB-GFP, PNC prevalence imaging, 16 h; stronger effect = lower value; activity change (PNC), negative = inhibition, % at 10 µM; actives 3.1% (n = 140,000);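 active means readout at or below -70, meaning at least 70% loss of cells showing the perinucleolar compartment, a nuclear body marking cancer cells; inconclusive means readout between -30 and a set limit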
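PC3M cells stably expressing PTB-GFP, 750–1000 cells/well, treated 16 h at 37 °C with compound (23 nl of library stock), in duplicate. After paraformaldehyde fixation and Hoechst stain, imaged at 20x; PNC prevalence scored by image analysis.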
12-hLO inh – inhibitors of human 12-lipoxygenase (ALOX12) | purified 12-hLO, xylenol orange hydroperoxide absorbance | P18054 | AID 1452 | actives 0.12% (n = 150,000) | Potency, µM (top dose mostly 57.1 µM), usual class: inhibitors; further: nearly all actives have a fitted effect of over 55% in size
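Lipoxygenase turnover measured by absorbance at 573 and 405 nm after Fe-XO development. Human 12hLO 150 nM, arachidonate 40 uM, pH 7.0 Hepes buffer with detergent; 15 min compound preincubation, 30 min reaction.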
Hits are given with their value; i = inactive; ? = inconclusive; nt = no result given; [ ] = dose if it differs, or a comment. This is a sample that favours compounds with a hit; in the whole collection about 5.3% have one here. Unless noted, the call rests on the fitted dose curve; in most records, active means well fitted curve in the direction sought with a large enough effect; inconclusive means small, poorly fitted or top-dose-only effect, or another doubt; inactive means no such curve, though single readings can be large; an effect the other way counts as inactive or inconclusive.

SMILES	HPGD inh	15-hLO-2 inh	IMPase Li inh	IMPase inh	PNC assembly inh	12-hLO inh
COc1cccc(-c2nc(NCC3CCCO3)c3ccccc3n2)c1O (stereo not drawn)	i	i	14µM	i	i	i
Cc1cccnc1NC(=S)NC(=O)/C=C/c1ccco1	i	i	i	i	i	i
Cc1ccc(NC(=O)CC2C(=O)N(Cc3ccccc3)C(=S)N2NC(=O)c2ccccc2)c(C)c1 (stereo not drawn)	i	nt	i	nt	?	i
COc1ccc(OC)c(-n2c(-c3cc(-c4ccccc4)n[nH]3)n[nH]c2=S)c1	?	nt	i	nt	i	i
Cc1nnc(SCC(=O)Nc2cccc(S(=O)(=O)N(C)c3ccccc3)c2)s1	0.022µM	nt	i	i	i	i
O=C(COc1ccc2ccccc2c1Br)NNC(=O)Nc1ccccc1	i	?	11µM	i	i	i
CCCc1cc(=O)[nH]c(SCc2ccccc2)n1	16µM	i	i	i	i	i
N#CC(c1ccc(Cl)cc1)N1CCOCC1 (stereo not drawn)	nt	nt	i	nt	nt	nt
Cc1cccc(-c2nc3ccccc3c(=O)n2NC(=S)N(C)C)c1	15.8µM	nt	i	?	i	i
CC(=O)c1sc(NC(=O)COc2c(C)cc(Cl)cc2C)nc1C	nt	nt	i	nt	nt	nt
CCOc1cccc(-c2cc(C(=O)N/N=C/c3cccc(OC)c3O)[nH]n2)c1	i	nt	nt	nt	nt	i
COc1ccc(/C=C/C(=O)CC(O)(c2ccccc2)C(F)(F)F)cc1 (stereo not drawn)	i	nt	i	i	-100.0	i
Cn1c(=O)cc(OCCCC(=O)NCc2ccco2)c2ccccc21	20µM	i	i	i	i	i
Cc1cc(C)c(N(C(=O)Cn2nnc3ccccc32)C(C(=O)NC(C)(C)C)c2ccsc2)c(C)c1 (stereo not drawn)	i	i	i	i	i	i
CC1Cc2ccccc2N1C(=O)CSc1nnc(-c2ccccc2)c(-c2ccccc2)n1 (stereo not drawn)	i	i	i	i	i	i
COC(=O)[C@@H]1CC[C@H](C)[C@@H](c2ccc(C)cc2)N1C(=O)c1ccc(/C=N/O[C@@H](C)c2cn([C@H](CO)Cc3ccccc3)nn2)cc1	i	nt	i	nt	?	i
COc1ccc(N/N=C(/N=Nc2nc(C)cc(=O)[nH]2)c2ccccc2)cc1	i	i	i	i	i	i
O=C(OCn1ncc(Br)c(Br)c1=O)c1ccc(F)cc1	22µM	i	7.1µM	?	i	i
COCCCNC(=O)c1ccc(C(=O)NCCCOC)cc1	i	i	i	i	i	i
C#CCn1c(=NC(=O)c2ccc(S(=O)(=O)N3CCc4ccccc4C3)cc2)sc2cc(S(N)(=O)=O)ccc21	?	nt	?	nt	-134	i
Cc1ccc(N2CC(C(=O)O)CC2=O)cc1 (stereo not drawn)	nt	nt	i	nt	nt	nt
CCCCNC(=O)CSc1nc2ccccc2n1S(=O)(=O)c1ccc(Cl)cc1	2µM	nt	i	i	-119	i
O=C(C(Cc1ccccc1)n1cccc1)N1CCCCC1 (stereo not drawn)	13µM	i	i	i	?	i
CC(=O)c1c(C)[nH]c(C(=O)OC(C)C(=O)Nc2cc(S(=O)(=O)N3CCCCC3)ccc2Cl)c1C (stereo not drawn)	i	nt	i	nt	?	i
Cc1cc(C)c2c(=O)n(-c3ccccc3)[nH]c2n1	i	i	i	?	i	i
SMILES	HPGD inh	15-hLO-2 inh	IMPase Li inh	IMPase inh	PNC assembly inh	12-hLO inh
CCOC(=O)/C=C/C(=O)Nc1cccc([N+](=O)[O-])c1	1.6µM	nt	i	nt	i	i
COC(=O)C1=C(C)Nc2ccc(C)cc2S1	i	6.3µM	i	i	i	i
CC(=O)c1ccc(N2CCN(C(=O)COc3ccc(F)cc3)CC2)c(F)c1	i	i	i	i	i	i
Cc1cccc(Cn2c(=O)n(CCCC(=O)NCc3ccccc3Cl)c(=O)c3ccccc32)c1	nt	nt	nt	i	nt	nt
COc1ccc(C2N(c3cc(Cl)ccc3OC)C(=O)C3CCCN32)cc1OC (stereo not drawn)	i	i	i	i	?	i
O=C(Nc1ccccc1)c1ccccc1OCc1cccc([N+](=O)[O-])c1	i	nt	i	nt	-99	i
C[C@]12CC[C@H]3c4ccc(O)cc4CC[C@@H]3[C@H]1C/C(=N/O)[C@H]2O	i	i[11.4 µM]	i	nt	nt	i[11.4 µM]
COc1ccc(C(=O)OCCNC(=O)c2c(Cl)nc3ccccn23)cc1	25.1µM	i	i	i	?	i
COC(=O)C(/C=N/OCc1ccc([N+](=O)[O-])cc1)NC(=O)c1cccc(Cl)c1 (stereo not drawn)	i	i	i	i	-98	i
Cn1nc(C(=O)Nc2nc3ccccc3[nH]2)c2ccccc2c1=O	i	nt	i	i	?	i
Cc1ccc([N+](=O)[O-])cc1NC(=O)c1ccc(C(C)(C)C)cc1	16µM	i	i	i	?	i
C=CC[C@H]1CC(Cc2ccccc2)=C[C@H](CC=C)N1	i	nt	i	nt	-80.8	i
COc1ccc(Cc2nnc(N)s2)cc1	28µM	i	i	i	i	i
